In general, AC50 refers to the midpoint of the concentration-response curve, whichever way the signal moves.

In PubChem BioAssay (EPA / NIEHS) one finds outcome and AC50 data, which are given here for 15 compounds.

Each structure is given as a SMILES string. Calls of active or inactive are those of the source. The calls were made as follows: active = hit-call score of the fitted dose curve at least 0.9, where 1 is the maximum; inactive = score below 0.9.

The test in a line: CCTE_Shafer_MEA_dev_network_spike_duration_std: CCTE's Neural Network Formation Assay for Standard Deviation of Network Spike Duration, Shafer Lab (AID 2284052).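 Also: hits are decreases in network spike duration SD versus DMSO vehicle.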 The protocol:
CCTE_Shafer_MEA_dev assay is conducted using Axion Biosystems 48 well microelectrode array (MEA) plates and Maestro recording system. Each well of the MEA plate contains a grid of 16 microelectrodes embedded in the culture surface. Electrically active cells, such as neurons, can be cultured over the electrodes, and electrical activity in these cells can be recorded extracellularly. The spontaneous firing of neurons is captured from each electrode on a microsecond timescale providing both temporally and spatially precise data. […] The CCTE_Shafer_MEA_dev assay uses primary cultures of rat cortical neurons. Recordings are made on days post-plating 5, 7, 9 and 12. As these cultures mature over time, neural networks develop functional activity and form cohesive networks in which electrical activity can be highly coordinated. CCTE_Shafer_MEA_dev_network_spike_duration_std is 1 of 19 assay components of the CCTE_Shafer_MEA_dev assay. It measures the standard deviation of the duration of network spikes (temporally-clustered groups of action potential firing across multiple electrodes) during a recording in a microelectrode array (MEA) using Axion Biosystems Maestro 768 channel amplifier with the AxIS adaptive spike detector. To collapse across multiple recordings made on days post-plating 5, 7, 9 and 12, the trapezoidal area-under-the-curve of the component is calculated.Data from the assay component CCTE_Shafer_MEA_dev_network_spike_duration_std was analyzed into 1 assay endpoint. This assay endpoint, CCTE_Shafer_MEA_dev_network_spike_duration_std, was analyzed in the negative analysis fitting direction relative to DMSO as the negative control and baseline of activity. Using a type of functional reporter, gain or loss-of-signal activity can be used to understand electrical activity.
On the day prior to culture, each well was coated thoroughly with 150 uL of 0.05% polyethyleneimine (PEI, Sigma Cat P3143) in 50 mM HEPES (Sigma Cat H7523) at a pH of 8. The plate was incubated at 37C for one hour. PEI was rinsed out with 500 uL of sterile water three times. Plates were stored at 4C until the day of culture. This culture was plated at a seeding density of 1.5 x 10^5 cells/well on a 48-well MEA plate, prepared as described above. Cells were administered via a 25 uL media/laminin ([…]; Sigma Cat L2020-1MG) drop directly onto the microelectrode array, as adding the cells with the laminin results in better attachment than pre-coating with laminin. After 2 hours, an additional 475 uL of cortical media was added and the cells returned to the incubator. Exposure starts at day 0 of plating and is continued over twelve days of network development until the experiment is terminated. Cells are fed with fresh medium on DIV 5 and 9, following the recordings on those days. The entire volume of media in the well is exchanged and any vehicle or compound treatment is renewed. Complete details are found in OP-NHEERL/ISTD/SBB/TJS/2015-03-r0 (available on request, email shafer.tim@epa.gov). Measurement of the electrical activity is non-invasive, and recordings can be made from the same plate over multiple different days of the culture. In cortical neurons, this allows for the measurement of extracellular action potentials over the period during which networks form in the MEA plate.
On to `S=C([S-])NCCNC(=S)[S-].[Mn+2]`, for which the outcome was inactive.

Regarding `Oc1ccc(C(c2ccc(O)cc2)C(Cl)(Cl)Cl)cc1`, the call was inactive.

Regarding `CC(C)(c1ccc(O)cc1)c1ccc(O)cc1`, the result was inactive.

On to `OB(O)O`, for which the compound was classed as inactive.

For the compound `O=C(O)c1ccccc1`, the outcome was inactive.

On to `S=C(S)NCCNC(=S)S.[Mn+2].[S-]C([S-])=NCCN=C([S-])[S-].[Zn+2]`, for which the result was inactive.

With `CC1(C)C(C=C(Cl)Cl)C1C(=O)OCc1cccc(Oc2ccccc2)c1` (stereo not given), the outcome was inactive.

Consider `CCCCC(CC)CN1C(=O)C2C3C=CC(C3)C2C1=O` (stereo not given), for which the compound was called inactive.

`Cc1nn(C)c(Oc2ccccc2)c1C=NOCc1ccc(C(=O)OC(C)(C)C)cc1`: the concentration at half-maximal activity (AC50) is 0.953 nM (active).

Turning to `CCCN(CCC)C(=O)SCC`, the outcome was inactive.

Take `CCN(CC)C(=O)c1cccc(C)c1`: the result was inactive.

As for `COCCO`, the call was inactive.

`CSC(=O)c1cccc2nnsc12`: the compound was called inactive.

Consider `C#CCOC(=O)[C@@H](C)Oc1ccc(Oc2ncc(Cl)cc2F)cc1`, for which the call was inactive.

As for `CCCCOCCOCCOCc1cc2c(cc1CCC)OCO2`, the result was inactive.
